Laboratory results as given in PubChem BioAssay AID1159580 (chemical genetic matrix, 2015).
The campaign covered roughly 5,500 compounds. About 2,000 (36%) were called active. Roughly 18% stayed inconclusive and do not appear here. Rule as the data show it: active = normalized growth mostly below about 0.91 (no sharp cut-off); inconclusive = no clear call, values can overlap the other calls; inactive = mostly above about 0.92. The list shows a part of the results.

Assay: chemical genetic growth profiling, strain panel (AID 1159580);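 also: tested at 20 µM; growth read once vehicle control cultures reached saturation at 30 °C; 1 = growth at the plate median or of vehicle wells; lower values mean less growth of the strain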
Conditions: growth OD

Measured: normalized growth

CCOC(=O)c1c(C)cc(O)c(C=O)c1O
active: S. cerevisiae deletion strains, locus YJR075W, strain HOC1, hits give low values 0.272 | S. cerevisiae deletion strains, locus YKL009W, strain mrt4, hits give low values 0.446 | S. cerevisiae deletion strains, locus YKL068W, hits give low values 0.799 | S. cerevisiae deletion strains, locus YKL085W, strain MDH1 (second series), hits give low values 0.528 | S. cerevisiae deletion strains, locus YKL085W, strain MDH1, hits give low values 0.528 | S. cerevisiae deletion strains, locus YKL160W, strain elf1, hits give low values 0.655 | S. cerevisiae deletion strains, locus YKL190W, strain CNB1, hits give low values 0.108 | S. cerevisiae deletion strains, locus YKR001C, strain vps1, hits give low values 0.103 | S. cerevisiae deletion strains, locus YKR026C, strain gcn3, hits give low values 0.823 | S. cerevisiae deletion strains, locus YKR091W, strain srl3, hits give low values 0.851 | S. cerevisiae deletion strains, locus YLL001W, strain dnm1, hits give low values 0.568 | S. cerevisiae deletion strains, locus YLL026W, hits give low values 0.706 | S. cerevisiae deletion strains, locus YLL041C, strain sdh2, hits give low values 0.823 | S. cerevisiae deletion strains, locus YLR027C, strain aat2, hits give low values 0.593 | S. cerevisiae deletion strains, locus YLR039C, strain RIC1, hits give low values 0.0958 | S. cerevisiae deletion strains, locus YLR058C, strain SHM2, hits give low values 0.202 | S. cerevisiae deletion strains, locus YLR102C, strain apc9, hits give low values 0.221 | S. cerevisiae deletion strains, locus YLR113W, strain HOG1, hits give low values 0.157 | S. cerevisiae deletion strains, locus YLR221C, strain rsa3, hits give low values 0.499 | S. cerevisiae deletion strains, locus YLR258W, strain gsy2, hits give low values 0.681 | S. cerevisiae deletion strains, locus YLR262C, strain YPT6 (second series), hits give low values 0.153 | S. cerevisiae deletion strains, locus YLR262C, strain YPT6, hits give low values 0.113 | S. cerevisiae deletion strains, locus YLR268W, strain sec22, hits give low values 0.091 | S. cerevisiae deletion strains, locus YLR320W, strain mms22, hits give low values 0.292 | S. cerevisiae deletion strains, locus YLR330W, strain CHS5, hits give low values 0.176 | S. cerevisiae deletion strains, locus YLR342W, strain FKS1 (second series), hits give low values 0.159 | S. cerevisiae deletion strains, locus YLR342W, strain FKS1, hits give low values 0.586 | S. cerevisiae deletion strains, locus YLR357W, strain rsc2, hits give low values 0.772 | S. cerevisiae deletion strains, locus YLR370C, strain arc18, hits give low values 0.656 | S. cerevisiae deletion strains, locus YLR371W, strain rom2, hits give low values 0.158 | S. cerevisiae deletion strains, locus YLR384C, strain iki3, hits give low values 0.718 | S. cerevisiae deletion strains, locus YLR418C, strain cdc73, hits give low values 0.13 | S. cerevisiae deletion strains, locus YML016C, strain PPZ1, hits give low values 0.344 | S. cerevisiae deletion strains, locus YML032C, strain rad52, hits give low values 0.137 | S. cerevisiae deletion strains, locus YML120C, strain ndi1, hits give low values 0.652 | S. cerevisiae deletion strains, locus YML124C, strain tub3, hits give low values 0.262 | S. cerevisiae deletion strains, locus YMR058W, strain fet3, hits give low values 0.0978 | S. cerevisiae deletion strains, locus YMR078C, strain ctf18, hits give low values 0.112 | S. cerevisiae deletion strains, locus YMR125W, strain sto1, hits give low values 0.673 | S. cerevisiae deletion strains, locus YMR129W, hits give low values 0.722 | S. cerevisiae deletion strains, locus YMR205C, strain PFK2, hits give low values 0.47 | S. cerevisiae deletion strains, locus YMR223W, strain ubp8, hits give low values 0.2 | S. cerevisiae deletion strains, locus YMR231W, strain pep5, hits give low values 0.311 | S. cerevisiae deletion strains, locus YMR263W, strain SAP30, hits give low values 0.353 | S. cerevisiae deletion strains, locus YMR307W, strain GAS1, hits give low values 0.133 | S. cerevisiae deletion strains, locus YNL067W, strain RPL9B, hits give low values 0.201 | S. cerevisiae deletion strains, locus YNL071W, strain lat1, hits give low values 0.248 | S. cerevisiae deletion strains, locus YNL128W, strain TEP1, hits give low values 0.237 | S. cerevisiae deletion strains, locus YNL153C, strain GIM3, hits give low values 0.205 | S. cerevisiae deletion strains, locus YNL183C, strain NPR1, hits give low values 0.0359 | S. cerevisiae deletion strains, locus YNL209W, strain ssb2, hits give low values 0.392 | S. cerevisiae deletion strains, locus YNL233W, strain BNI4, hits give low values 0.153 | S. cerevisiae deletion strains, locus YNL248C, strain rpa49, hits give low values 0.635 | S. cerevisiae deletion strains, locus YNL250W, strain rad50, hits give low values 0.514 | S. cerevisiae deletion strains, locus YNL271C, strain bni1, hits give low values 0.347 | S. cerevisiae deletion strains, locus YNL298W, strain CLA4, hits give low values 0.382 | S. cerevisiae deletion strains, locus YNL307C, strain MCK1, hits give low values 0.0757 | S. cerevisiae deletion strains, locus YNL322C, strain KRE1 (second series), hits give low values 0.797 | S. cerevisiae deletion strains, locus YNL322C, strain KRE1, hits give low values 0.207 | S. cerevisiae deletion strains, locus YNR049C, strain mso1, hits give low values 0.796 | S. cerevisiae deletion strains, locus YNR052C, strain pop2, hits give low values 0.155 | S. cerevisiae deletion strains, locus YOL006C, strain TOP1, hits give low values 0.137 | S. cerevisiae deletion strains, locus YOL147C, strain pex11, hits give low values 0.0808 | S. cerevisiae deletion strains, locus YOR001W, strain rrp6, hits give low values 0.604 | S. cerevisiae deletion strains, locus YOR061W, strain CKA2, hits give low values 0.486 | S. cerevisiae deletion strains, locus YOR069W, strain VPS5, hits give low values 0.255 | S. cerevisiae deletion strains, locus YOR070C, strain gyp1, hits give low values 0.535 | S. cerevisiae deletion strains, locus YOR080W, strain dia2, hits give low values 0.642 | S. cerevisiae deletion strains, locus YOR083W, strain WHI5, hits give low values 0.674 | S. cerevisiae deletion strains, locus YOR106W, strain vam3, hits give low values 0.358 | S. cerevisiae deletion strains, locus YOR136W, strain idh2, hits give low values 0.267 | S. cerevisiae deletion strains, locus YOR144C, strain elg1, hits give low values 0.136 | S. cerevisiae deletion strains, locus YOR184W, strain ser1, hits give low values 0.0931 | S. cerevisiae deletion strains, locus YOR231W, strain MKK1, hits give low values 0.142 | S. cerevisiae deletion strains, locus YOR265W, strain rbl2, hits give low values 0.697 | S. cerevisiae deletion strains, locus YOR270C, strain vph1, hits give low values 0.263 | S. cerevisiae deletion strains, locus YOR290C, strain snf2, hits give low values 0.558 | S. cerevisiae deletion strains, locus YOR316C, strain cot1, hits give low values 0.213 | S. cerevisiae deletion strains, locus YPL051W, strain arl3, hits give low values 0.225 | S. cerevisiae deletion strains, locus YPL055C, strain LGE1, hits give low values 0.171 | S. cerevisiae deletion strains, locus YPL078C, strain atp4, hits give low values 0.558 | S. cerevisiae deletion strains, locus YPL106C, strain sse1, hits give low values 0.708 | S. cerevisiae deletion strains, locus YPL240C, strain hsp82, hits give low values 0.75 | S. cerevisiae deletion strains, locus YPL241C, strain CIN2, hits give low values 0.224 | S. cerevisiae deletion strains, locus YPL256C, strain CLN2, hits give low values 0.15 | S. cerevisiae deletion strains, locus YPR119W, strain clb2, hits give low values 0.164 | S. cerevisiae deletion strains, locus YPR141C, strain kar3, hits give low values 0.704 | S. cerevisiae deletion strains, locus YPR163C, strain tif3, hits give low values 0.0943 | S. cerevisiae deletion strains, locus YPR167C, strain met16, hits give low values 0.252 | S. cerevisiae deletion strains, strain wtn01, hits give low values 0.166 | S. cerevisiae strains, strain wild type, hits give low values 0.162
inactive: S. cerevisiae deletion strains, locus YOL012C, strain htz1 0.305
